# Reference: ChEMBL document CHEMBL1961873, “Compounds: GSK PKIS; Assays: Nanosyn kinase panel” (2012)
# Legend:
# [1] = target: Sphingosine kinase 1 (Homo sapiens) (UniProt Q9NYA1); settings: at 1 µM;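 further: mean SPHK1 inhibition value reported from the GSK PKIS kinase panel screen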
# [2] = target: T1, Sphingosine kinase 2 (Homo sapiens) (UniProt Q9NRA0); settings: at 0.1 µM
# T1 sequence (whole entry): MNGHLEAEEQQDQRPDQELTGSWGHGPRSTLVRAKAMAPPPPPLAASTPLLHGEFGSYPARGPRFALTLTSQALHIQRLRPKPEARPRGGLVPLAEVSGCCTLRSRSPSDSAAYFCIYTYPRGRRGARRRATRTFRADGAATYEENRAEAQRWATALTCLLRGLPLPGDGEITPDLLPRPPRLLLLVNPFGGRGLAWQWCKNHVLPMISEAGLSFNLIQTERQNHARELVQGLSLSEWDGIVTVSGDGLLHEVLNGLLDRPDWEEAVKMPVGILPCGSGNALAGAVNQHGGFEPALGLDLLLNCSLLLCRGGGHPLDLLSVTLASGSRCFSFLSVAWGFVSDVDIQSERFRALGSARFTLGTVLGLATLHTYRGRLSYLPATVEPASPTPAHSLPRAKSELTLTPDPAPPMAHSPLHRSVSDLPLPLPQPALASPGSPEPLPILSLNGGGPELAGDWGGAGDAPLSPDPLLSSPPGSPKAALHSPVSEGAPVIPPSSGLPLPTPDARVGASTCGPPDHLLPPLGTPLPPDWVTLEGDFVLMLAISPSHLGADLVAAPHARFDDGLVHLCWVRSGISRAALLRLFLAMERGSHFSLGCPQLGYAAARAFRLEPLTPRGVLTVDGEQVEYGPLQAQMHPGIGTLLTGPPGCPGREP
# [3] = target: T1, Sphingosine kinase 2 (Homo sapiens); settings: at 1 µM
# [4] = target: Casein kinase II subunit alpha (Homo sapiens) (UniProt P68400); settings: at 0.1 µM
# Sequence of Casein kinase II subunit alpha (Homo sapiens) (P68400 whole entry, looked up): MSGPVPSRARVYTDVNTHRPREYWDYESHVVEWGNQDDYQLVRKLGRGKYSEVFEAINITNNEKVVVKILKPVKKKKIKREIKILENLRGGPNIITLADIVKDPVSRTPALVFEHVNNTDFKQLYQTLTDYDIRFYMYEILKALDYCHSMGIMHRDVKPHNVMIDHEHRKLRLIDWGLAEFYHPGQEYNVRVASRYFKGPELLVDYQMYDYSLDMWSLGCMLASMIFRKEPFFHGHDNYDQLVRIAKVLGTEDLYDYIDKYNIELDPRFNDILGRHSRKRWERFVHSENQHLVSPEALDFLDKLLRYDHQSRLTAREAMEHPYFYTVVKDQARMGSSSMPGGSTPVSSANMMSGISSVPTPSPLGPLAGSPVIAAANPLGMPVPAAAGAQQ
# [5] = target: Casein kinase II subunit alpha (Homo sapiens) (UniProt P68400); settings: at 1 µM
# [6] = target: T2, Inhibitor of nuclear factor kappa-B kinase subunit alpha (Homo sapiens) (UniProt O15111); settings: at 0.1 µM
# T2 sequence (whole entry): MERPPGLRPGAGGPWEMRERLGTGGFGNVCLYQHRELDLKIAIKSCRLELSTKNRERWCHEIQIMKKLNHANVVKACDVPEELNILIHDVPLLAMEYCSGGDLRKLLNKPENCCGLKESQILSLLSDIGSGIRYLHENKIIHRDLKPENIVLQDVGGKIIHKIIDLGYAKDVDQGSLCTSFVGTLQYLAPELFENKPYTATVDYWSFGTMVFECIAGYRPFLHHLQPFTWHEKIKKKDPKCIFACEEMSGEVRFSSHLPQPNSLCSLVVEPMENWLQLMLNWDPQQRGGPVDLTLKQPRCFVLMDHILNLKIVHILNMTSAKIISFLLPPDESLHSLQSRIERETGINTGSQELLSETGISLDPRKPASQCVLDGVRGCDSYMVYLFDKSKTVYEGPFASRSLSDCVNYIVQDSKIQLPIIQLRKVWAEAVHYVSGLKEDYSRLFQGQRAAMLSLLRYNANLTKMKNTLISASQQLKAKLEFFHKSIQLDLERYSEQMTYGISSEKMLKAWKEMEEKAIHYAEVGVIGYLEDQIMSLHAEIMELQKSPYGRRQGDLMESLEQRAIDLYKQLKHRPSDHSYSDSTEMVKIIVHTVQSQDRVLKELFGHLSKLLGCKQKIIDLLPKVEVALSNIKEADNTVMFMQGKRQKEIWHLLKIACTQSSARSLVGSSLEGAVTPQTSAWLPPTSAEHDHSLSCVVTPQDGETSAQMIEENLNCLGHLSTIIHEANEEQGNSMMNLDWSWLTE
# [7] = target: T2, Inhibitor of nuclear factor kappa-B kinase subunit alpha (Homo sapiens); settings: at 1 µM
# [8] = target: T3, Inhibitor of nuclear factor kappa-B kinase subunit beta (Homo sapiens) (UniProt O14920); settings: at 0.1 µM
# T3 sequence (whole entry): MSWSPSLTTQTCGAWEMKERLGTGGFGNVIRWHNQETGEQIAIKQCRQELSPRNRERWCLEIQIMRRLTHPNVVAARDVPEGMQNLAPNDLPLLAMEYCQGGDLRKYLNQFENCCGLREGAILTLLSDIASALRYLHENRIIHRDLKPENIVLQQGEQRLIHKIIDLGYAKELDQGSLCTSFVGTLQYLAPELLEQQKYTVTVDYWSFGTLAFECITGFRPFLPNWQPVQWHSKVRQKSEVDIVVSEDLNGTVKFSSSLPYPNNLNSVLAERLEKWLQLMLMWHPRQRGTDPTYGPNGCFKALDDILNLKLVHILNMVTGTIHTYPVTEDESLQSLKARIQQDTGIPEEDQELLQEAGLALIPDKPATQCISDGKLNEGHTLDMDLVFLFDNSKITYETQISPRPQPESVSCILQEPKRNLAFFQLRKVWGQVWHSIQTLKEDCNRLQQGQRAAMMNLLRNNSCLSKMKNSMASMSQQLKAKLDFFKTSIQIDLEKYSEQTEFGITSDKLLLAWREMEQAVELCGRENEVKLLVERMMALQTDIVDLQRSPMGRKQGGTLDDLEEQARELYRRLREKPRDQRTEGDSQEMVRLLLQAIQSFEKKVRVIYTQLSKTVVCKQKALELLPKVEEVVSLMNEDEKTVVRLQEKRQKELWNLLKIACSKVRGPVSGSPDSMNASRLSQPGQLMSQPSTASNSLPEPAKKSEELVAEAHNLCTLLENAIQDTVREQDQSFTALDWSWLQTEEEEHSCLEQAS
# [9] = target: T3, Inhibitor of nuclear factor kappa-B kinase subunit beta (Homo sapiens); settings: at 1 µM
# [10] = target: T4, Inhibitor of nuclear factor kappa-B kinase subunit epsilon (Homo sapiens) (UniProt Q14164); settings: at 0.1 µM
# T4 sequence (whole entry): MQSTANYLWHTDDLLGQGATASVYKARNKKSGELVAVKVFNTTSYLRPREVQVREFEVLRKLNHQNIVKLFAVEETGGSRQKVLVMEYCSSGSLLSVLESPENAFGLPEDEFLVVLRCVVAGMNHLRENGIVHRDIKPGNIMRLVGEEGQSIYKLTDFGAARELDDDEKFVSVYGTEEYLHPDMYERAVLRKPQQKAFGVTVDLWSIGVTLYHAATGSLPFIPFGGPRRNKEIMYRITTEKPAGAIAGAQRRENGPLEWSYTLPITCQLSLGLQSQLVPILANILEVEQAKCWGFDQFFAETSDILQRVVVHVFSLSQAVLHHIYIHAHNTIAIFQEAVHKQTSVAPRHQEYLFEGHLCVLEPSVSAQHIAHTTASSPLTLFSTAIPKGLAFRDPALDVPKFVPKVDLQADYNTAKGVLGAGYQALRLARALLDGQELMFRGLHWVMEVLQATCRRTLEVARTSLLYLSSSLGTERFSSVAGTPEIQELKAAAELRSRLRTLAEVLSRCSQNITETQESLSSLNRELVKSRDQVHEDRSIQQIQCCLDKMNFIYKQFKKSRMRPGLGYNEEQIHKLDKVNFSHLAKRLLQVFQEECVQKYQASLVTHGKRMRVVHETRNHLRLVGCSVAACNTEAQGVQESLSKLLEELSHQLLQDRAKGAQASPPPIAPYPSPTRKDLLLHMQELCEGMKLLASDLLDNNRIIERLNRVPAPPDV
# [11] = target: T4, Inhibitor of nuclear factor kappa-B kinase subunit epsilon (Homo sapiens); settings: at 1 µM
# [12] = target: T5, Serine/threonine-protein kinase Nek1 (Homo sapiens) (UniProt Q96PY6); settings: at 0.1 µM
# T5 sequence (whole entry): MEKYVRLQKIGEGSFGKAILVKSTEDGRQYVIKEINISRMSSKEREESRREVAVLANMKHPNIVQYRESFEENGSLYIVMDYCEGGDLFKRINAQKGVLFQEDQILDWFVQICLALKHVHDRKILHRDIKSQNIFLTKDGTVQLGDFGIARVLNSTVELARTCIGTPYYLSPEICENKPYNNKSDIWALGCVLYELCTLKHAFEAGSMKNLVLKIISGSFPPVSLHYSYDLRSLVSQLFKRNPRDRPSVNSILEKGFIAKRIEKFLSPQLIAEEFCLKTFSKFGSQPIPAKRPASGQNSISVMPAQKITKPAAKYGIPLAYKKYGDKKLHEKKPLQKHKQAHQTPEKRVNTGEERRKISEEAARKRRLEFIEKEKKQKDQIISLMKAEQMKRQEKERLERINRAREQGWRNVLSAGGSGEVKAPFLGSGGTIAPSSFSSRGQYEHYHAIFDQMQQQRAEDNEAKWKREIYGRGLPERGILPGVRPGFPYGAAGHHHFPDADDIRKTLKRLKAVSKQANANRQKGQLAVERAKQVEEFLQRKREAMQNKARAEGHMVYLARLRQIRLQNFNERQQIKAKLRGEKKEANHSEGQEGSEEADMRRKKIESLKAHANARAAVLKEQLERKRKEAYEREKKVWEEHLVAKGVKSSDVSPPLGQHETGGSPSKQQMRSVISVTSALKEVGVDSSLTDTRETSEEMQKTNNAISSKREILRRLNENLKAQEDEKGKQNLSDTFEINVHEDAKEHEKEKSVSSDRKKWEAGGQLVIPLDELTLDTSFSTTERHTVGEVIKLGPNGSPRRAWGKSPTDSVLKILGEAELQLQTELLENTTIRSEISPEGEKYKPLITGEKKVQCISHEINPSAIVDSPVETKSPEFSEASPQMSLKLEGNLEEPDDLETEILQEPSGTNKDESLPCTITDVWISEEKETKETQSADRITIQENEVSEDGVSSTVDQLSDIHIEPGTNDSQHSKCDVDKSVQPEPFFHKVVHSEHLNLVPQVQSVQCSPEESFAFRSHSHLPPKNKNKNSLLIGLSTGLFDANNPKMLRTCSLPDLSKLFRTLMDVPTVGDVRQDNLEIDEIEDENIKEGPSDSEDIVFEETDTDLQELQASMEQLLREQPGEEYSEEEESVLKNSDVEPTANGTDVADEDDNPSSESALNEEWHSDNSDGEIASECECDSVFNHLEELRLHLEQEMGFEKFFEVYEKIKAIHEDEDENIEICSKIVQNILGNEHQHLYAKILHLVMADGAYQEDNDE
# [13] = target: T5, Serine/threonine-protein kinase Nek1 (Homo sapiens); settings: at 1 µM
# [14] = target: T6, Serine/threonine-protein kinase Nek2 (Homo sapiens) (UniProt P51955); settings: at 0.1 µM
# T6 sequence (whole entry): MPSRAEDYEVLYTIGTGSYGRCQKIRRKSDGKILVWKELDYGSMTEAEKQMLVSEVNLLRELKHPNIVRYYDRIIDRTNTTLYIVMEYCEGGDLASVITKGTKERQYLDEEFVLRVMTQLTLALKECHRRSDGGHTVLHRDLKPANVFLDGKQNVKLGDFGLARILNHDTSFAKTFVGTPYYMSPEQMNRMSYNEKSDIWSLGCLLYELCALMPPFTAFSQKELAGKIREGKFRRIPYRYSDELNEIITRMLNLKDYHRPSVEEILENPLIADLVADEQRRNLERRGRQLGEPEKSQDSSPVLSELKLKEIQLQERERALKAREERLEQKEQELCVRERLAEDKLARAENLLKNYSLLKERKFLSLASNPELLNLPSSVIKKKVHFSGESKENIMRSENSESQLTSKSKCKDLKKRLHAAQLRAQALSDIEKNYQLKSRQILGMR
# [15] = target: T6, Serine/threonine-protein kinase Nek2 (Homo sapiens); settings: at 1 µM
# [16] = target: Serine/threonine-protein kinase Nek6 (Homo sapiens) (UniProt Q9HC98); settings: at 0.1 µM
# Sequence of Serine/threonine-protein kinase Nek6 (Homo sapiens) (Q9HC98 whole entry): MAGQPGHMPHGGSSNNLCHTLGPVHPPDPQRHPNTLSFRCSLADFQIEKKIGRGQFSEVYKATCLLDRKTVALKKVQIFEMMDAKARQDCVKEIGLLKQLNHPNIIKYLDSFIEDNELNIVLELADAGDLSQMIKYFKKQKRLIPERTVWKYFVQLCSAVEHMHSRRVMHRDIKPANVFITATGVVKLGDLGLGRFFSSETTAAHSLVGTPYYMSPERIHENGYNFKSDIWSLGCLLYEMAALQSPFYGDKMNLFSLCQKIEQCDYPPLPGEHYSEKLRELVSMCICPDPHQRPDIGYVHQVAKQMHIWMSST
# [17] = target: Serine/threonine-protein kinase Nek6 (Homo sapiens) (UniProt Q9HC98); settings: at 1 µM
# [18] = target: Serine/threonine-protein kinase Nek7 (Homo sapiens) (UniProt Q8TDX7); settings: at 0.1 µM
# Sequence of Serine/threonine-protein kinase Nek7 (Homo sapiens) (Q8TDX7 whole entry, looked up): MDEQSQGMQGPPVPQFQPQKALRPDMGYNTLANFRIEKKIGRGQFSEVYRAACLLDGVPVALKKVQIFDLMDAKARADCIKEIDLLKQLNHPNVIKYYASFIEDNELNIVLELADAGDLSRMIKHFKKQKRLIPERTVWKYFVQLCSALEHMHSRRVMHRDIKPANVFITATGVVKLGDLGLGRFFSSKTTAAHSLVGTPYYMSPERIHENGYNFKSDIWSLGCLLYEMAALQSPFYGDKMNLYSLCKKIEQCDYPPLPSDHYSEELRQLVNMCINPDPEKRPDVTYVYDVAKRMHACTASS
# [19] = target: Serine/threonine-protein kinase Nek7 (Homo sapiens) (UniProt Q8TDX7); settings: at 1 µM
# [20] = target: T7, Serine/threonine-protein kinase Nek9 (Homo sapiens) (UniProt Q8TD19); settings: at 0.1 µM;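 further: reported value is the mean percent inhibition of NEK9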
# T7 sequence (whole entry): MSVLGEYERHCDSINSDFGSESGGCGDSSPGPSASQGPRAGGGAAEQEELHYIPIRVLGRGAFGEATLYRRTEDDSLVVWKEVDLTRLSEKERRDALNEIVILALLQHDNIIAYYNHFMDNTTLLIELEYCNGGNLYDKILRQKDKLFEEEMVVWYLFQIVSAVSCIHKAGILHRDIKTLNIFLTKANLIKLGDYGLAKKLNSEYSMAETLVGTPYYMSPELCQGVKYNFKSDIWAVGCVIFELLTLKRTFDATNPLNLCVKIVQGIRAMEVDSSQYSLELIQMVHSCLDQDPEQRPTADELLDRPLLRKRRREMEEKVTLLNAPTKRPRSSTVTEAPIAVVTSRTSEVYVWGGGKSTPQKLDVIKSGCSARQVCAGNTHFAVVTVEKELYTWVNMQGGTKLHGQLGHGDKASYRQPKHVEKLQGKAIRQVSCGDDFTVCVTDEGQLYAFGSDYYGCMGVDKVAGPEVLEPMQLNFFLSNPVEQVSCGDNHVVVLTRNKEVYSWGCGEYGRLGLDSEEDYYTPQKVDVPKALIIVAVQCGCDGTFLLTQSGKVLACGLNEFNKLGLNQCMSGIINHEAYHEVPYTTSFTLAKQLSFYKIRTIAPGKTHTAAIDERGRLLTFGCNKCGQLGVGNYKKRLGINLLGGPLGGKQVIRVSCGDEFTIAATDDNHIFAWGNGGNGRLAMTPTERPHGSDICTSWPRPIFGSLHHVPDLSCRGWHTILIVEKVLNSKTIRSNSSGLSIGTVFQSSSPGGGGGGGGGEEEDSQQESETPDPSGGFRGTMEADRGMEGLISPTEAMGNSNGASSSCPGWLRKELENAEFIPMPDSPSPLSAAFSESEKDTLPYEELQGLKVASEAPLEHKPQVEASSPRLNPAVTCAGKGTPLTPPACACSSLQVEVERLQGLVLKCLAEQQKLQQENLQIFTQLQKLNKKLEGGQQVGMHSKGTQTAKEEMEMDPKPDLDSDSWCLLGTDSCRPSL
# Sequence of Sphingosine kinase 1 (Homo sapiens) (Q9NYA1 whole entry): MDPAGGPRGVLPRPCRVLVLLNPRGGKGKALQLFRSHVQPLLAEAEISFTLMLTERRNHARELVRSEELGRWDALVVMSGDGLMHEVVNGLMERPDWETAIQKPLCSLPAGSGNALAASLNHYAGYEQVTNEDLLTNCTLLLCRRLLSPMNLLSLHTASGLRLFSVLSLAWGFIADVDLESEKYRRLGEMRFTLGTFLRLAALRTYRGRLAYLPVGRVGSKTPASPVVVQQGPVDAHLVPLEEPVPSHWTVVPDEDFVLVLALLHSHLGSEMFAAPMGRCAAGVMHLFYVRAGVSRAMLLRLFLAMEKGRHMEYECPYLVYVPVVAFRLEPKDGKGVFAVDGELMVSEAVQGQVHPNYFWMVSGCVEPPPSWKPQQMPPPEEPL
smiles,measurement,setting,value
[O-][S+]1CCN(Cc2ccc(-c3ccc4ncnc(Nc5ccc(OCc6ccccc6)c(Cl)c5)c4c3)o2)CC1,inhibition,[1],0.98%
same,inhibition,[2],0.01%
same,inhibition,[3],2.21%
same,inhibition,[4],3.5%
same,inhibition,[5],2.9%
same,inhibition,[6],2.69%
same,inhibition,[7],-1.63%
same,inhibition,[8],2.83%
same,inhibition,[9],1.96%
same,inhibition,[10],1.93%
same,inhibition,[11],1.71%
same,inhibition,[12],0.94%
same,inhibition,[13],0.52%
same,inhibition,[14],3.08%
same,inhibition,[15],0.41%
same,inhibition,[16],3.35%
same,inhibition,[17],1.93%
same,inhibition,[18],1.32%
same,inhibition,[19],5.75%
same,inhibition,[20],0.79%
